Results filed as inconclusive are left out. A number with no mark means an inactive call. Activity calls are given as the source filed them. Calls follow the shape of the dose curve; as a rule, active = well fitted inhibition curve with a large enough effect; inconclusive = small, poorly fitted or top-dose-only effect; inactive = flat fitted curve, though single readings scatter.
Potency is read from the fitted curve at half-maximal effect.

The target in this experiment is Luciferin 4-monooxygenase (Photuris pensylvanica) (UniProt Q27757). Put plainly: Secondary Assay for Luciferase (Kinase-Glo TM) Inhibition Counterscreen.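 As to activity, negative = inhibition: 0% = DMSO only and -100% = 40 µM SIB 1757 full inhibition.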 The conditions noted are these: Kinase-Glo luciferase enzyme, luminescence; series mostly up to 58.1 µM; activity, negative = inhibition: at the top concentration. The method in brief:
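Inhibition was fitted with the Hill equation after normalizing luminescence to DMSO (basal) and 40 uM SIB 1757 (full inhibition). Kinase-Glo luciferase ran for 8 min at room temperature in imidazole buffer pH 7.2 with KCl, MgCl2 and 10 uM ATP.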
(In general: Kinase-Glo reads ATP consumption through a luciferase reaction.)
Regarding `CCOC(=O)Cc1csc(NC(=S)NC(=O)c2ccc([N+](=O)[O-])cc2)n1`, the “activity, negative = inhibition” value was 1.5%.
Still for that read-out and setting: with `COc1cc(N2C(=O)c3ccccc3C2=O)c2ncccc2c1` the figure was -2.36%; with `COc1cccc(N2C(=O)c3ccccc3C2=O)c1`, -4.49%.
Still for that read-out and setting: with `O=C1c2ccccc2C(=O)C1c1ccnc2ccccc12` the figure was -23.6%; with `Cc1ccc(NS(=O)(=O)c2cc3c(cc2N2CCCCC2)NC(=O)CC3)cc1C`, -1.98%.
On to `c1ccc(C2=NNC(=NC3CC3)SC2)cc1`, for which the Potency was 3.26 µM (active).
Same read-out and setting: the same measure for `O=C1c2ccccc2-c2nnc(-c3ccccc3)cc21`: 4.11 µM (active).
On to `O=C1CCc2cc(S(=O)(=O)Nc3cccc(F)c3)ccc2N1`, for which the “activity, negative = inhibition” value is -4.76%.
On the same count and under the same terms, the same measure for `COc1ccc(C(=O)C[n+]2ccc(N)c(C)c2C)cc1`: -1.09%.
As to `Cc1ccsc1C(=O)Nc1nc2ccccc2[nH]1`, the Potency is 16.3 µM (active).
For the molecule `O=C1c2ccccc2C(=O)N1c1ccncc1`, the “activity, negative = inhibition” value was -6.64%.
On the same count and under the same terms, with `Cc1ccccc1NS(=O)(=O)c1ccc2c(c1)CCC(=O)N2` the figure was 0.467%.
Still for that read-out and setting: the same measure for `O=C1c2ccccc2C(=O)N1Cc1ccncc1`: -0.589%; for `Cc1ccc(NS(=O)(=O)c2ccc3c(c2)CCC(=O)N3)cc1`: -4.6%.
Consider `O=C(/C=C1\C(=O)Nc2ccccc21)/C=C1\C(=O)Nc2ccccc21`, for which the “activity, negative = inhibition” value was -14.8%.
Still for that read-out and setting: with `Cc1ccc(NS(=O)(=O)c2ccc3ccccc3c2)cc1C` the figure was 1.5%; with `O=S1(=O)N=C(Oc2ccc(Cl)cc2)c2ccccc21`, -4.07%.
Still for that read-out and setting: the same measure for `O=c1[nH]c2ccccc2n2c(-c3ccccc3)nnc12`: -2.79%.
In the case of `Cc1ccccc1-c1nc(-c2ccccn2)no1`, the Potency was 4.61 µM (active).

These data come from PubChem BioAssay AID2530 (National Center for Advancing Translational Sciences (NCATS), 2010).
